# Test results as given in PubChem BioAssay AID652039 (The Scripps Research Institute Molecular Screening Center, 2013).
# Out of some 370,000 compounds screened, about 3,300 (0.89%) were called active. Many of the other results were omitted from the sample, so actives are more common in it than they were. Values without a mark were called inactive.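 How the source made its calls: active means activation above the mean of all tested compounds plus 3 SD, computed per campaign excluding outliers beyond control limits (cut at about 13% in these data); inactive means the rest.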
# Target: Kallikrein-7 (Homo sapiens) (UniProt P49862)
# Sequence (P49862 whole entry, looked up): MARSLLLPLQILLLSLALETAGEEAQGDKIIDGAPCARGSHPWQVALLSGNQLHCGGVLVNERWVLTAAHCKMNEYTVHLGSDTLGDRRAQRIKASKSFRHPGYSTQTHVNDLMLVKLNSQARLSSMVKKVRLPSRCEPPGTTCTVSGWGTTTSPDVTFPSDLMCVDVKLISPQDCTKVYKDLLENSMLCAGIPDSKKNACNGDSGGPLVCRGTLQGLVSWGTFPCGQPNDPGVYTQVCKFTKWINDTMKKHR
# Experiment: activation of human kallikrein-7 proenzyme – biochemical, fluorescence intensity, primary screen (AID 652039)
# Conditions: purified proKLK7, EDANS-DABCYL substrate fluorescence; at 7 µM; active compounds read high
row,SMILES,activation
1,COC(=O)COc1cc(C)cc2oc(=O)c3c(c12)CCCC3,14.7% (active)
2,Cc1ccccc1CCC[C@@H](CC1CCCCC1)CN(C)C(=O)Oc1ccccc1,0.38%
3,COc1ccc(-c2nn(CCC#N)cc2C(=O)O)cc1,-0.57%
4,Cc1cc(OCc2cc(C(=O)O)oc2C)c2c3c(c(=O)oc2c1)CCCC3,9.69%
5,CCC(C)NC1(c2ccccc2)CCCCC1 (stereo not given),0.13%
6,CCOc1ccc(-c2cc(C)[n+](CCN(CC)CC)c(-c3ccc(OCC)cc3)c2)cc1,44.7% (active)
7,COP(=O)(Sc1ccccc1)C(Cc1ccccc1)NC(=O)OCc1ccccc1 (stereo not given),0.08%
8,CCOC(=O)c1c(N)n(CCN2CCOCC2)c2nc3ccccc3nc12,27.2% (active)
9,Cc1nc2ccc(N3CCN(C)CC3)cc2nc1C,83.6% (active)
10,CCN(CC)C(=O)[C@@H]1C=C2c3cccc4[nH]c(Br)c(c34)C[C@H]2N(C)C1,-1.09%
11,COc1cc(Cn2c(N)c(C(=O)NCc3ccco3)c3nc4ccccc4nc32)cc(OC)c1OC,-1.84%
12,COc1ccc(C(=O)CC2C(=O)N(C)C(=O)N(C)C2=O)cc1,-0.07%
13,COc1ccc2c(c1)[C@@]13CCCCC1[C@@H](C2)NCC3 (stereo not given in full),0.08%
14,COc1cccc(-c2nc3ccc(N4CCN(C)CC4)cc3[nH]2)c1,68.7% (active)
15,c1ccc(CCN2CCC3(CC2)OCCO3)cc1,0.24%
16,COc1cc(OC)cc(C(=O)NCCN2CCC3(CC2)C(=O)NCN3c2ccccc2)c1,0.06%
17,O=S(=O)(c1ccccc1)N1CCC2CCNC2C1 (stereo not given),-0.08%
18,c1ccc2sc(C3CCCNC3)nc2c1 (stereo not given),0.61%
19,C[C@H]1CN([C@@H](C)CO)C(=O)CCCn2nncc2CO[C@H]1CN(C)C(=O)Oc1ccccc1,-0.02%
20,Cc1cc(N2CCNC[C@@H]2C)ccc1N1CC[C@H](O)C1,1.32%
21,CS(=O)(=O)N1CCC2CCNC2C1 (stereo not given),-0.49%
22,Brc1ccc2c(c1)CNCc1cnnn1-2,0.31%
23,O=C(OCCN1CCOCC1)C1(c2ccccc2)CCCC1,0.22%
24,COc1ccccc1C1=NCc2nnc(CSC)n2-c2ccc(Cl)cc21,-0.06%
25,Clc1ccc([C@@H]2CC3CCC2N3)cn1 (stereo not given in full),0.62%
